KB-3-1 tox: KB-3-1 parental cell cytotoxicity. KB-3-1 viability, CellTiter-Glo ATP luminescence, 72 h. Potency, µM (highest dose often 46.1 µM), usual class: cytotoxic. hit rate 1.4% among 400,000. AID 1347075; also: nearly all actives have a fitted effect of over 60% in size
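KB-3-1 cells, DMEM (no phenol red) + 10% FBS; compound by pin transfer, 72 h, 37 °C. Readout: CellTiter-Glo luminescence after 10 min. Data normalized, curve-fitted.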
HT1080NT lethal: kills 2HG-producing HT-1080-NT fibrosarcoma cells | Potency, µM (titrated, usually from 46.1 µM), usual class: cytotoxic | hit rate 1.6% among 360,000 | HT-1080-NT fibrosarcoma viability, CellTiter-Glo ATP luminescence, 48 h;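 also: NT is the 2HG producing partner of a matched IDH1 knockdown line; nearly all actives have a fitted effect of over 55% in size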
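Read-out is CellTiter-Glo luminescence after 10 minutes at room temperature, following 48 hours' compound treatment of HT-1080-NT cells (750 cells/well, RPMI, 5% FBS, 37 degrees C).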
MCF10A rereplic: inducers of DNA re-replication in MCF 10A breast cells; Potency, µM (doses to about 46.1 µM), most hits filed as activators; MCF 10A DNA re-replication, Hoechst nuclear intensity, 48 h; AID 624296; hit rate 2.9% among 350,000; also: nearly all actives have a fitted effect of over 50% in size
HT1080 IDH1KD tx: HT-1080 IDH1 knockdown cell toxicity (counter line); hit rate 2% among 360,000; AID 686971; HT-1080 IDH1 knockdown viability, ATP luminescence, 48 h; Potency, µM (doses to about 46.1 µM), most hits filed as cytotoxic
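Using the IDH1-knockdown HT-1080 line run in the same batch and compound series as the NT line, viability after 48 h at 37 °C was determined by CellTiter-Glo luminescence and expressed as % activity.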
SW480 rereplic: induces DNA re-replication in SW480 colon adenocarcinoma cells; SW480 DNA re-replication, Hoechst DNA content imaging, 48 h; Potency, µM (top dose mostly 46.1 µM), usual class: activators; hit rate 1.8% among 340,000; AID 624297; also: nearly all actives have a fitted effect of over 55% in size
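Hoechst fluorescence of nuclei (405 nm excitation, 500-530 nm emission) measured by plate-scanning imager after 48 hr compound exposure at 37 C; re-replication scored as increased number of nuclei with elevated intensity.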
KB-V1 cytotox: KB-V1 MDR subline cytotoxicity; KB-V1 MDR cells viability, CellTiter-Glo, 72 h; Potency, µM (series often up to 46.1 µM), actives largely listed as cytotoxic; hit rate 3.4% among 400,000; also: nearly all actives have a fitted effect of over 60% in size
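In this primary screen, KB-V1 cells overexpressing P-gp are incubated with library compounds (lowest to highest concentration) for 72 h at 37 degrees C before a luminescent ATP viability read.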
Hits are given with their value; – = inactive; ? = inconclusive; · = not tested or not shown; ! = not active in a repeat; [ ] = remark or other dose. Sampled rows, rich in hits. Any-hit rate of the full collection: about 8%. Calls follow the shape of the dose curve; as a rule, active = well fitted curve in the direction sought with a large enough effect; inconclusive = small, poorly fitted or top-dose-only effect, or another doubt; inactive = no such curve, though single readings can be large; an effect the other way counts as inactive or inconclusive.

SMILES | KB-3-1 tox | HT1080NT lethal | MCF10A rereplic | HT1080 IDH1KD tx | SW480 rereplic | KB-V1 cytotox
COc1ccc(Cl)cc1C(=O)Nc1ccncc1 | – | – | – | – | – | –
CCOc1ccccc1C(=S)NC1CCCCC1 | – | – | ? | – | – | –
S=C1SCN(Cc2ccccn2)CN1Cc1ccco1 | – | ? | 4.1µM | 16µM | 7.3µM | ?
CCCCCC(=O)Nc1cccc(C2=NOC3(C2)C[C@@H](C(N)=O)N(C(=O)CC(c2ccccc2)c2ccccc2)C3)c1 (some centres undefined) | 16.4µM | – | ? | ? | – | –
COc1cc(C2CC(c3cccs3)=NN2C(=O)CCl)ccc1OC(F)F (centres undefined) | ? | 1.6µM | 16µM | 2.6µM | – | 15µM
CC(=O)N=c1sccn1CC(O)c1ccccc1 (centres undefined) | – | – | – | – | – | –
COc1cccc(N2CCN(C(=O)CN3CCSc4ccc(S(=O)(=O)N(C)C)cc43)CC2)c1 | – | · | · | · | · | ?
COCCNC(=S)N/N=C(\C)c1ccc(-n2ccnc2)cc1 | – | ? | – | 10µM | 7.1µM | ?
Cc1nn2c(CN(C(=O)COc3ccccc3)c3ccccc3)nnc2c2ccccc12 | ? | – | – | – | – | 4.6µM
N#Cc1c(C(F)(F)F)cc(-c2cccs2)nc1SCC(=O)Nc1cccc(C(F)(F)F)c1 | – | · | · | · | · | –
CC(=O)Nc1ccc(S(=O)(=O)N(C)S(=O)(=O)c2ccc(F)cc2)cc1 | – | – | – | ? | – | 16µM
Cc1ccc2c(c1)N(C(=O)N1CCC(C(=O)NCCc3ccc(Cl)cc3)CC1)CC(C)O2 (centres undefined) | – | · | · | · | · | –
COc1ccc(C(NC(C)=O)c2cc(Cl)c3cccnc3c2O)cc1 (centres undefined) | ? | ? | ? | 12µM | – | –
CSc1oc(-c2ccccc2)nc1S(=O)(=O)c1ccc(C)cc1 | – | – | – | – | – | 20.6µM
O=c1oc2ccc3ccccc3c2cc1-c1nc2c(s1)CCc1ccccc1-2 | ? | · | · | · | · | –
Cc1ccc(CNc2nc(NCC3CC3)nc3ccsc23)c(C)c1 | – | 14.6µM | · | 16.4µM | · | ?
Cc1nnc(SC2CC(=O)N(c3ccccc3)C2=O)s1 (centres undefined) | – | – | ? | – | ? | ?
COc1ccc(CC(=O)Nc2ccccc2-c2ccccc2)cc1OC | ? | – | – | – | – | 15µM
Cn1cc(C(=O)NCCc2ccccc2)c(=O)c2cc(S(=O)(=O)N3CCCCCC3)ccc21 | – | · | · | · | · | –
CCC(C)NC(=O)C1CCN(S(=O)(=O)c2ccc3c(ccn3CC)c2)CC1 (centres undefined) | – | · | · | · | · | –
CCOC(=O)c1c(-c2ccc(OC)cc2)oc2cc(Br)c(O)cc12 | – | – | 15µM | – | – | –
CC(C)C(=O)N1CCN(c2ccc(NC(=O)c3ccc([N+](=O)[O-])o3)cc2)CC1 | ? | 12µM | 2.6µM | 7.3µM | – | ?
Cc1cccc(/C=N/Nc2ccc3ccccc3n2)c1 | – | – | 20.6µM | – | – | –
CCCOc1c(OC)cccc1C1CC(=O)Nc2cc3c(cc21)OCCO3 (centres undefined) | ? | ? | 5.8µM | ? | ? | ?
CCc1ccccc1NC(=O)Nc1cc(F)ccc1F | – | – | – | – | 29.1µM | –
SMILES | KB-3-1 tox | HT1080NT lethal | MCF10A rereplic | HT1080 IDH1KD tx | SW480 rereplic | KB-V1 cytotox
CCOc1c(Br)cc(C2CC(=O)Nc3cc(OC)c(OC)cc32)cc1OC (centres undefined) | – | – | – | ? | – | –
O=C(Nc1ccccc1F)c1coc(=O)c(Br)c1 | – | – | ? | – | ? | –
O=c1c(Cl)c(O)c2cccc3c4ccccc4n1c23 | – | – | 23.1µM | – | – | ?
COc1ccccc1NC(=O)C(=O)NCC(c1cccnc1)N1CCc2ccccc2C1 (centres undefined) | ? | · | · | · | · | –
COc1ccc(Cl)cc1NC(=O)Cc1coc2c(C)c(C)ccc12 | – | · | · | · | · | –
CCc1ccccc1NC(=O)C(CC)Oc1ccccc1-c1nnc(-c2ccccc2)o1 (centres undefined) | 14.6µM | · | · | · | · | ?
COc1ccc(-c2cc(C(F)(F)F)nc(SCC(=O)NCc3ccc(OC)c(OC)c3)n2)cc1 | – | · | · | · | · | –
CCOC(=O)c1ccc(NC(=O)C23CCC(C)(C(=O)O2)C3(C)C)cc1 (centres undefined) | – | – | – | – | – | ?
CCOC(=O)c1c(C)[nH]c(C)c1S(=O)(=O)N1CCC(C(=O)Nc2cc(Cl)ccc2OC)CC1 | – | · | · | · | · | –
O=C(c1nc2ccccc2[nH]1)c1ccccc1[N+](=O)[O-] | ? | – | – | – | – | –
CN(C)c1ncnc2c1ncn2-c1ccccc1 | – | – | – | – | – | ?
CC(CNC(=O)C1CCN(C(=O)c2cc3sccc3n2C)CC1)c1ccccc1 (centres undefined) | – | · | · | · | · | –
COc1ccc(NC(=O)CCN2C(=O)C3CC=CCC3C2=O)cc1S(=O)(=O)N1CCCCC1 (centres undefined) | – | – | – | – | – | ?
CCc1ccccc1NC(=O)c1nnn(Cc2ccc(Cl)cc2)c1N | – | · | · | · | · | –
CN(C)c1ccc(/C=C/N2C=CCc3c2ccc2ccccc32)cc1 | 0.58µM | · | · | · | · | ?
CCOc1ccc(CCNC(=O)c2cn(C)c3ccc(S(=O)(=O)N4CCCCCC4)cc3c2=O)cc1OCC | – | · | · | · | · | –
Cc1ccc(S(=O)(=O)N(CCO)Cc2cc3ccc(C)c(C)c3[nH]c2=O)cc1 | – | – | – | – | – | 16µM
Cc1cc(C)nc(NS(=O)(=O)c2ccc(NC(=O)c3cc4c(=O)n5cccc(C)c5nc4n3C)cc2)n1 | – | – | 10µM | – | 2.1µM | ?
Cc1cc(C)c(S(=O)(=O)NCCc2sc(-c3cccnc3)nc2C)c(C)c1 | – | · | · | · | · | ?
C(=Cc1c[nH]c2ccccc12)c1ccc2ccccc2n1 | – | 16µM | 0.92µM | 23µM | ? | –
Cc1ccc(-c2nnc(SCC(=O)Nc3ccc4c(c3)oc3ccccc34)n2C)c(Cl)c1 | – | ? | – | – | – | 2.6µM
CCCC(=O)Nc1nc2c(s1)CC(C(C)(C)C)CC2 (centres undefined) | – | · | · | · | · | –
CC[C@]1(O)C[C@H]2CN(CCc3c([nH]c4ccccc34)[C@@](C(=O)OC)(c3cc4c(cc3OC)N(C=O)[C@H]3[C@@](O)(C(=O)OC)[C@H](OC(C)=O)[C@]5(CC)C=CCN6CC[C@]43[C@@H]65)C2)C1 | 0.12µM | · | ? | · | 0.3µM | –
CC(C)(C)OC(=O)N1CCC(c2c(C(=O)N3CCN(c4ccccc4)CC3)cnn2-c2ccccc2)CC1 | – | · | · | · | · | –
CN(C)c1ccc(/C=C/c2ccnc3ccc(O)cc23)cc1 | ? | · | · | · | · | –
Cc1cccc2cc3c(NC(=O)C(C)(C)C)nn(CC(C)C)c3nc12 | – | – | ? | – | 21µM | –
O=C(Nc1cc2c(cc1Br)OCCCO2)c1ccccc1 | – | – | – | – | – | 21µM
